Records with an inconclusive call do not appear. A number with no mark means an inactive call. The source made the active and inactive calls. Calls follow the shape of the dose curve; as a rule, active = well fitted inhibition curve with a large enough effect; inconclusive = small, poorly fitted or top-dose-only effect; inactive = flat fitted curve, though single readings scatter.

One assay relates to Dd2. Briefly: qHTS profiling for inhibitors of Plasmodium falciparum proliferation (AID 504749). Also: potency is read from the fitted curve at half-maximal effect. The conditions noted are these: P. falciparum in erythrocytes, SYBR Green DNA, 72 h; series mostly up to 28.7 µM. Summed up:
(§1)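 SYBR Green fluorescence (ex 485 nm, em 535 nm) reports parasite DNA after 72 h compound exposure of infected red cells at 0.3% parasitemia, 2.5% hematocrit; signal normalized to 0.29 uM artemisinin and vehicle wells.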

A further assay relates to ECU. The assay is described as above. The conditions noted are these: P. falciparum in erythrocytes, SYBR Green DNA, 72 h; series mostly up to 28.7 µM. Summed up: as §1
Another assay has as its system GB4. The assay is described as above. The conditions noted are these: P. falciparum in erythrocytes, SYBR Green DNA, 72 h; series mostly up to 28.7 µM. Summed up: as §1
A further assay concerns HB3. The description is as above. The settings on record: P. falciparum in erythrocytes, SYBR Green DNA, 72 h; series mostly up to 28.7 µM. A digest of the protocol: as §1
The next assay deals with ICS. The assay is described as above. The conditions noted are these: P. falciparum in erythrocytes, SYBR Green DNA, 72 h; series mostly up to 28.7 µM. Summed up: as §1
A further assay relates to N140. The assay is described as above. The conditions noted are these: P. falciparum in erythrocytes, SYBR Green DNA, 72 h; series mostly up to 28.7 µM. Summed up: as §1
For the next assay, the system named is P93_24. Described as above. The conditions noted are these: P. falciparum in erythrocytes, SYBR Green DNA, 72 h; series mostly up to 28.7 µM. A digest of the protocol: as §1
For another assay, the system named is P94_40. The assay is described as above. The settings on record: P. falciparum in erythrocytes, SYBR Green DNA, 72 h; series mostly up to 28.7 µM. A digest of the protocol:
as §1

A further assay deals with PAD. Described as above. The conditions noted are these: P. falciparum in erythrocytes, SYBR Green DNA, 72 h; series mostly up to 28.7 µM. A digest of the protocol:
as §1

The test system of a further assay is PC15. Described as above. The settings on record: P. falciparum in erythrocytes, SYBR Green DNA, 72 h; series mostly up to 28.7 µM. Summed up:
as §1

In a further assay the test system is PC26. The description is as above. The conditions noted are these: P. falciparum in erythrocytes, SYBR Green DNA, 72 h; series mostly up to 28.7 µM. Summed up:
as §1

The subject of the next assay is SC27B. The description is as above. The settings on record: P. falciparum in erythrocytes, SYBR Green DNA, 72 h; series mostly up to 28.7 µM. A digest of the protocol: as §1
A further assay concerns TAB109. The description is as above. The settings on record: P. falciparum in erythrocytes, SYBR Green DNA, 72 h; series mostly up to 28.7 µM. Summed up: as §1
In the next assay the test system is TAB113. The assay is described as above. The settings on record: P. falciparum in erythrocytes, SYBR Green DNA, 72 h; series mostly up to 28.7 µM. A digest of the protocol:
as §1

Another assay concerns TAB165. Described as above. The conditions noted are these: P. falciparum in erythrocytes, SYBR Green DNA, 72 h; series mostly up to 28.7 µM. A digest of the protocol:
as §1

A further assay concerns W2. The assay is described as above. The settings on record: P. falciparum in erythrocytes, SYBR Green DNA, 72 h; series mostly up to 28.7 µM. Summed up:
as §1

Another assay relates to FAB9. The assay is described as above. The conditions noted are these: P. falciparum in erythrocytes, SYBR Green DNA, 72 h; series mostly up to 28.7 µM. A digest of the protocol:
as §1

The subject of another assay is JCK. The description is as above. The conditions noted are these: P. falciparum in erythrocytes, SYBR Green DNA, 72 h; series mostly up to 28.7 µM. Summed up: as §1
Another assay has as its system PC49. The description is as above. The settings on record: P. falciparum in erythrocytes, SYBR Green DNA, 72 h; series mostly up to 28.7 µM. A digest of the protocol:
as §1

Another assay relates to CRL-7250. Briefly: Cytotoxic Profiling of Annotated Libraries Using Quantitative High-Throughput Screening (AID 1296008). Also: % is scaled to controls: 0 for no effect and ±100 for the full control effect. The conditions noted are these: Five cell lines viability, CellTiter-Glo ATP luminescence, 48-72 h; max response: stronger effect = lower value. Summed up: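 Cells exposed to compounds for 48 or 72 hr at 37 degrees Celsius. Viability read as ATP-coupled luminescence with CellTiter-Glo after 10 min at room temperature.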
(In general: Cellular ATP, detected with luciferase, serves as a proxy for viable cell number.)
Also: nearly all actives have a fitted effect of over 60% in size.

For `COC(=O)C1=C(C)NC(C)=C(C(=O)OC(C)(C)CN(C)CCC(c2ccccc2)c2ccccc2)C1c1cccc([N+](=O)[O-])c1` (centres undefined), the Potency in the assay on Dd2 was 2.24 µM (active); in the assay on ECU, 3.16 µM (active); with GB4 it was 2.13 µM (active); in the assay on HB3, 3.16 µM (active); in the assay with ICS it was 2 µM (active); in the assay with N140, 2.51 µM (active). The Potency in the assay on P93_24 was 2.51 µM (active); in the assay with P94_40, 2.51 µM (active); in the assay with PAD it was 2.51 µM (active); in the assay on PC15 it was 6.31 µM (active); in the assay on PC26, 1.51 µM (active); in the assay with SC27B, 2.24 µM (active). Further, the Potency in the assay on TAB109 is 3.16 µM (active); in the assay on TAB113, 2.51 µM (active); in the assay with TAB165, 2.24 µM (active); in the assay with W2, 1.2 µM (active).

Turning to `C#CCN(C)CCCOc1ccc(Cl)cc1Cl`, the Potency entry in the assay on Dd2, in the assay with ECU, in the assay with FAB9, with GB4, in the assay on HB3 and with ICS was “inactive” each time. For the same molecule, the Potency entry in the assay on JCK, with N140, with P93_24, with P94_40, with PAD and in the assay on PC15 was “inactive” in each case. Moreover, the Potency entry with PC26, in the assay with PC49, with SC27B, in the assay on TAB109, with TAB113 and with TAB165 was “inactive” in each case.

Consider `CSc1ccc(C(=O)c2[nH]c(=O)[nH]c2C)cc1`, for which the Potency entry with Dd2, in the assay with ECU, in the assay with FAB9, in the assay on GB4, with HB3 and with ICS was “inactive” throughout. Also, the Potency result in the assay with JCK, in the assay on N140, in the assay on P93_24, in the assay on P94_40, in the assay with PAD and in the assay on PC15 was “inactive” each time. Moreover, the Potency result in the assay with PC26, in the assay with PC49, with SC27B, in the assay with TAB109, with TAB113 and with TAB165 was “inactive” throughout. For the same molecule, in the assay on W2, the Potency result is “inactive”.

`CC(C)(C)c1ccc(C(=O)CCCN2CCC(OC(c3ccccc3)c3ccccc3)CC2)cc1`: the Potency with Dd2 is 10 µM (active); with GB4 it was 10.7 µM (active); with ICS, 4.47 µM (active); with N140, 10 µM (active); in the assay with P94_40, 7.94 µM (active); in the assay with TAB165, 7.94 µM (active). Moreover, in the assay with W2, the Potency was 4.78 µM (active). Also, the Potency result with JCK and with PC49 was “inactive” each time.

For `CC(C)[N+](C)(CCOC(=O)C1c2ccccc2Oc2ccccc21)C(C)C`, the Potency result in the assay on JCK, with PC15, in the assay with PC26 and in the assay with PC49 was “inactive” in each case. Moreover, the max response in the assay on CRL-7250 was -3.69%.

For the molecule `COCCCC/C(=N\OCCN)c1ccc(C(F)(F)F)cc1`, the figures for the Potency in the assay on Dd2, in the assay on P93_24 and with TAB165 were 7.94 µM (active), 8.91 µM (active) and 7.94 µM (active), respectively. In addition, the Potency result with FAB9, in the assay on HB3, with JCK and in the assay on PC49 was “inactive” in each case.

Consider `COc1cc2c(cc1OC)-c1cc(=Nc3c(C)cc(C)cc3C)n(C)c(=O)n1CC2`, for which the Potency in the assay on Dd2 was 7.94 µM (active); in the assay on ECU it was 5.01 µM (active); in the assay with FAB9, 3.98 µM (active); in the assay on GB4 it was 2.69 µM (active); with HB3, 7.08 µM (active); in the assay on ICS it was 1.78 µM (active). Also, the Potency with JCK is 5.62 µM (active); in the assay with N140, 3.16 µM (active); with P93_24, 3.55 µM (active); with P94_40, 3.98 µM (active); in the assay with PAD it was 3.16 µM (active); with PC15, 10 µM (active). Further, the Potency is 6.01 µM (active) with PC26; 3.55 µM (active) in the assay on PC49; 2.82 µM (active) with SC27B; 4.47 µM (active) with TAB109; 3.16 µM (active) with TAB113; 2.51 µM (active) in the assay on TAB165. Further, the Potency in the assay on W2 was 1.9 µM (active).

As for `CC(C)COCC(CN(Cc1ccccc1)c1ccccc1)N1CCCC1` (centres undefined), the Potency result in the assay with ECU, in the assay with FAB9, in the assay with HB3, in the assay on JCK, in the assay with P93_24 and in the assay on PAD was “inactive” throughout. Also, the Potency result in the assay with PC49, in the assay with SC27B, in the assay on TAB109 and in the assay with TAB113 was “inactive” in each case.

On to `CN(C(=O)CCCOc1ccc2[nH]c(=O)ccc2c1)C1CCCCC1`, for which the Potency entry in the assay on ECU, with FAB9, with GB4, with HB3, in the assay with N140 and in the assay on PC15 was “inactive” in each case. Besides, the Potency entry in the assay with SC27B, with TAB109 and in the assay with TAB113 was “inactive” throughout.

In the case of `O=C1NCN(c2ccccc2)C12CCN(CCCC(c1ccc(F)cc1)c1ccc(F)cc1)CC2`, the Potency in the assay on Dd2 is 5.01 µM (active); in the assay with ECU it was 5.62 µM (active); in the assay on GB4, 6.75 µM (active); in the assay on HB3, 7.08 µM (active); in the assay on ICS, 3.98 µM (active); in the assay with N140, 5.62 µM (active). The Potency was 4.47 µM (active) in the assay with P93_24; 5.62 µM (active) with P94_40; 5.01 µM (active) with PAD; 11.2 µM (active) with PC15; 8.91 µM (active) with SC27B; 6.31 µM (active) with TAB109. Besides, the Potency with TAB113 was 12.6 µM (active); in the assay on TAB165, 3.55 µM (active); in the assay with W2, 2.39 µM (active). Also, in the assay with FAB9, the Potency entry was “inactive”.

Regarding `CN1CCN(CC(=O)N2c3ccccc3C(=O)Nc3cccnc32)CC1`, the Potency result with Dd2, in the assay with ECU, in the assay on FAB9, with GB4, with HB3 and with ICS was “inactive” each time. In addition, the Potency result in the assay with JCK, in the assay with N140, in the assay with P93_24, in the assay with P94_40, in the assay with PAD and in the assay on PC15 was “inactive” throughout. Also, the Potency entry with PC26, with PC49, in the assay on SC27B, in the assay with TAB109, in the assay on TAB113 and with TAB165 was “inactive” each time. Moreover, in the assay with W2, the Potency entry was “inactive”.

In the case of `CC1=NS(=O)(=O)c2cc(Cl)ccc2N1`, the Potency result in the assay on ECU, in the assay with FAB9, in the assay on GB4, in the assay with ICS, in the assay with N140 and in the assay with PAD was “inactive” each time. For the same molecule, the Potency entry in the assay on PC26, in the assay on SC27B and in the assay on TAB113 was “inactive” each time.

As to `NC(N)=NC(=O)Cc1c(Cl)cccc1Cl`, the Potency is 6.75 µM (active) in the assay on GB4, 7.94 µM (active) in the assay with ICS, 7.57 µM (active) in the assay with PC26 and 6.75 µM (active) in the assay on W2. The Potency entry with TAB113 was “inactive”. Also, in the assay on CRL-7250, the max response is -2.41%.

Take `NC1=NCC2c3ccccc3Cc3ccccc3N12` (centres undefined): the Potency result in the assay on Dd2, in the assay with ECU, in the assay on FAB9, in the assay with HB3, in the assay with JCK and in the assay on N140 was “inactive” each time. Further, the Potency result in the assay on P93_24, in the assay on P94_40, in the assay with PAD, in the assay with PC15, in the assay on PC26 and in the assay with PC49 was “inactive” in each case. The Potency result in the assay with SC27B, in the assay on TAB109, in the assay with TAB113, in the assay with TAB165 and in the assay with W2 was “inactive” in each case.

The values are drawn from PubChem BioAssay (NCATS).
